Source: PubChem (National Center for Advancing Translational Sciences (NCATS))
TGFb SMAD3 inh: blocks TGF-b signaling. HepG2 CAGA-GFP TGF-b/SMAD3 reporter, GFP fluorescence, 18 h; TGF-beta stimulated, 500 pg/mL final. Potency, µM (series often up to 46.1 µM), for the others: at the top dose activity, negative = inhibition, hits mostly inhibitors. 410,000 tested, 1.2% active; also: potency is read from the fitted curve at half-maximal effect; % is scaled to controls: 0 for no effect and ±100 for the full control effect; nearly all actives have a fitted effect of over 65% in size
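Inhibition was scored as loss of TGF-beta-induced (500 pg/mL final, 18 hours, 37 degrees C) GFP in HEPG2 cells carrying a CAGA-GFP reporter, in DMEM with 1% FBS. Well GFP was summed per cell; Activity was normalised to unstimulated and stimulated DMSO wells, then concentration-response fitting.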
DT40 TDP1 no CPT: qHTS for Inhibitors of human tyrosyl-DNA phosphodiesterase 1 (TDP1): qHTS in cells in absence of CPT. DT40 Tdp1-/- hTDP1 cells, no CPT, ATP luminescence, 48 h. Potency, µM (titrated, usually from 46.2 µM), for the others: at the top dose activity change, negative = growth inhibition, most hits filed as inhibitors. 420,000 tested, 15% active. AID 686978, 2013; also: potency is read from the fitted curve at half-maximal effect; % is scaled to controls: 0 for no effect and ±100 for the full control effect; nearly all actives have a fitted effect of over 55% in size
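No-CPT arm: Tdp1-/-;hTDP1 DT40 cells (400/well) plus compounds, incubated ≥48 hr at 37 °C. Readout CellTiter-Glo luminescence.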
HepG2 viability: counter-screen for TGF-b inhibitors: cytotoxicity in HepG2 cells; HepG2 CAGA-GFP viability, ATP luminescence, 18 h; Potency, µM (top dose mostly 46.1 µM), for the others: at the highest dose activity change, negative = cytotoxicity, most hits filed as cytotoxic; AID 588856; 410,000 tested, 0.76% active; also: potency is read from the fitted curve at half-maximal effect
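HepG2 CAGA-GFP cells (1000/well, DMEM with 1% FBS) received compound, then TGF-beta at 500 pg/mL final, and were incubated 18 hours at 37 degrees C. Viability was read by CellTiter-Glo luminescence. Media-only wells were set as complete cell-killing and DMSO as no toxicity.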
TDP1 block: inhibitors of human tyrosyl-DNA phosphodiesterase TDP1; recombinant TDP1, AlphaScreen DNA substrate cleavage; Potency, µM (doses to about 130 µM), for inactives: at the highest dose activity change, negative = inhibition, most hits filed as inhibitors; 350,000 tested, 0.28% active; also: potency is read from the fitted curve at half-maximal effect; % is scaled to controls: 0 for no effect and ±100 for the full control effect; nearly all actives have a fitted effect of over 40% in size
Target sequence (Q9NUW8 whole entry, looked up): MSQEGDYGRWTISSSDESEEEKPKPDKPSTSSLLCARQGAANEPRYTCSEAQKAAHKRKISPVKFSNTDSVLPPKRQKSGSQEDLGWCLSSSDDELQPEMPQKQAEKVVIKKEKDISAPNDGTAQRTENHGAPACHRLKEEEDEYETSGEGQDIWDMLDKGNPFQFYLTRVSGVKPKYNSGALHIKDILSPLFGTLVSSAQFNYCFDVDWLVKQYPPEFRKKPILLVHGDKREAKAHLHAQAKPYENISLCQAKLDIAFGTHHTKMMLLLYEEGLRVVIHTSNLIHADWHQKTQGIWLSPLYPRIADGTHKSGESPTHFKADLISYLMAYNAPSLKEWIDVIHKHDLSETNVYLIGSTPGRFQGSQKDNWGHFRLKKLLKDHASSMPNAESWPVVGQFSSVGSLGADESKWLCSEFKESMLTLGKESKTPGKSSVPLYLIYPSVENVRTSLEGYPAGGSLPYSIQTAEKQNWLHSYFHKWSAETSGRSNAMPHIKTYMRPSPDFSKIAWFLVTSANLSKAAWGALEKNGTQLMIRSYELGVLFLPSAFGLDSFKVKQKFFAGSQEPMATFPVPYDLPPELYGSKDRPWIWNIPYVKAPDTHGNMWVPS
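Enzyme-compound mixtures sat 15 min at room temperature, followed by a 5 min reaction with 15 nM final substrate and 10 min with AlphaScreen beads. Recombinant human Tdp1 was used at 1 nM final.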
IL-1B inflam inh: inhibitors of inflammasome signaling (IL-1 beta secretion). THP-1 LPS/ATP IL-1B secretion, AlphaLISA, 16 h; hits give low values. activity change, % at 57.5 µM. 360,000 tested, 4.7% active. AID 743279; in the data active = activity change below about -50%; inconclusive = mostly about -30% to -49%; also: % is scaled to controls: 0 for no effect and ±100 for the full control effect
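Secreted IL-1B measured by AlphaLISA bead assay after 16 h compound exposure of THP-1 cells; compounds (final up to 57.5 uM) added 1 h before LPS (250 ng/mL) and ATP (1.25 mM) stimulation; lower signal means less secretion.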
TDP1 cell CPT: growth inhibition of DT40 Tdp1-/-;hTDP1 cells with camptothecin (screen for TDP1 inhibitors); chicken DT40 Tdp1-/-;hTDP1 cells + 20 nM CPT, ATP luminescence, 48 h; Potency, µM (series often up to 46.2 µM), for the others: at the top dose activity change, negative = growth inhibition, most hits filed as inhibitors; 420,000 tested, 12% active; also: potency is read from the fitted curve at half-maximal effect; % is scaled to controls: 0 for no effect and ±100 for the full control effect; nearly all actives have a fitted effect of over 55% in size
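Cell growth measured by CellTiter-Glo luminescence after a minimum 48 h, 37 C compound exposure with 20 nM CPT in Tdp1-knockout DT40 cells stably expressing hTDP1, seeded 400/well; qHTS titration format.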
The depositor's hits bear a star; i = inactive; u = inconclusive; x = not tested or not shown; [ ] = another dose, or the depositor's remark. This is a sample that favours compounds with a hit; in the whole collection about 19% have one here. Unless noted, calls follow the shape of the dose curve; as a rule, active = well fitted curve in the direction sought with a large enough effect; inconclusive = small, poorly fitted or top-dose-only effect, or another doubt; inactive = no such curve, though single readings can be large; an effect the other way counts as inactive or inconclusive.

SMILES	TGFb SMAD3 inh	DT40 TDP1 no CPT	HepG2 viability	TDP1 block	IL-1B inflam inh	TDP1 cell CPT
CC(CCc1ccccc1)NC(=O)CN(C)Cc1ccc(F)cc1 (centres undefined)	3%	u	-12%	x	-12	-7%
C[C@H](CO)N1C[C@H](C)[C@@H](CN(C)CC2CCCCC2)Oc2c(NS(=O)(=O)c3ccc(F)cc3)cccc2C1=O	0%	-18%	-10%	1%	33	u
COc1ccc(/C(C)=N/OCC(=O)Nc2nc3ccccc3s2)cc1	3%	-24%	-46%	4%	-1	-4%
O=C(O)CCn1c(=O)c2cccn2c2cccnc21	x	0%	-2%	0%	x	-7%
Cc1ccc(NC(=O)CSc2nnc(-c3cc4occc4n3C)n2-c2ccccc2C)cc1F	-21%	16µM*	-13%	7%	x	26µM*
COCCSc1ccccc1C(=O)N1CCC(Cc2ccccc2)CC1	-4%	-27%	-2%	7%	-54*	u
CCN(c1ccccc1)S(=O)(=O)c1ccc(C(=O)NCCc2ccc(S(N)(=O)=O)cc2)cc1	31%	u	3%	-2%	18	23µM*
COc1ccc(/C=N/OCC(=O)Nc2nc3ccccc3s2)cc1OC	u	u	-19%	1%	-50*	u
N#CC(C#N)=C1C(=O)N(CCN2CCCCC2)c2ccccc21	1%	18µM*	-39%	x	u	16µM*
CCN(CC)C(=O)Cn1cc(SCC(=O)Nc2ccccc2C)c2ccccc21	u	-9%	-23%	5%	x	-7%
COc1ccc(-c2nnc3c4ccccc4c(C)nn23)cc1	u	18µM*	-14%	-2%	19	u
CCCC(=O)Nc1nc2c(s1)CC(C(C)(C)C)CC2 (centres undefined)	18%	21µM*	-29%	-3%	x	18µM*
Cc1ccc2nc(-c3ccc(C)c(NC(=O)CSc4ccc(Cl)cc4)c3)oc2c1	4%	u	-76%	2%	x	13µM*
Cn1c(=O)n(C)c2cc(N3CCCCC3)c(NC(=O)c3ccc(C(C)(C)C)cc3)cc21	0%	u	-17%	5%	x	u
CC1(C)Cc2ccccc2C(/C(C#N)=N/O)=N1	7%	23µM*	-9%	2%	-18	15µM*
CCN(CC)S(=O)(=O)c1ccc(N2CCOCC2)c(NC(=O)c2cccc3ccccc23)c1	3%	16µM*	0%	4%	u	26µM*
Cc1cc(C)c(S(=O)(=O)N2CCOCC2)c(C)c1N(C)S(=O)(=O)c1ccccc1	14%	u	-3%	1%	i	-20%
O=C(O)c1ccccc1C(=O)NCC(O)COc1ccc(Cl)cc1 (centres undefined)	4%	-14%	-1%	4%	u	0%
CN(C)CCSc1nnc2sc3ccccc3n12	2%	-23%	-3%	2%	15	-8%
COc1ccccc1-c1cc(C(=O)N2CCc3ccccc3C2)c2ccccc2n1	x	x	x	0%	x	x
CCn1cc(C(=O)NCCCN2CCCC2)c(=O)c2cc(S(=O)(=O)N3CCc4ccccc4C3)ccc21	-26%	u	-23%	3%	-29	u
CCN(c1cccc(C)c1)S(=O)(=O)c1ccc2c3c(cccc13)C(=O)N2	-16%	11µM*	-26%	5%	0	u
COc1ccc(C=C(C(C)=O)C(=O)c2ccccc2)cc1	-9%	u	-23%	x	-94*	u
COc1ccc(CNC(=O)CCc2c(C)c3cc4c(C)coc4cc3oc2=O)cc1	5%	15µM*	-7%	5%	x	u
COC(=O)C1CCN(CC(=O)Nc2ccc(C(=O)Nc3ccccc3OC)cc2)CC1	-6%	u	-4%	-5%[56.1 µM]	-13	u
SMILES	TGFb SMAD3 inh	DT40 TDP1 no CPT	HepG2 viability	TDP1 block	IL-1B inflam inh	TDP1 cell CPT
Cc1ccc(-n2nc(CO)c(C(=O)NC(C)CCCc3ccccc3)n2)cc1 (centres undefined)	0%	21µM*	-36%	0%	x	u
Cc1cc(C)c(C)c(OCCOCCNCc2ccccc2)c1	u	18µM*	-51%	-6%	u	u
Cc1ccc([N+](=O)[O-])c(C)c1	x	x	x	6%	x	x
CCOc1ccc(NC(=O)N2CCC(CN3CCCCCC3)CC2)cc1	3%	u	0%	5%	x	18µM*
CCc1ccc(C(CNC(=O)c2ccc3c(=O)n(-c4ccccc4F)c(=S)[nH]c3c2)N(C)C)cc1 (centres undefined)	-20%	23µM*	-16%	2%	-82*	u
Cc1ccc(CNC(=O)CCNS(=O)(=O)c2ccc(C)cc2)cc1	-5%	-18%	-6%	-8%	-5	-21%
CCN(CC)C(=O)c1sc2c(c1C)c(=O)n(-c1ccc(C)c(C)c1)c(=O)n2CC(=O)Nc1ccc(OC)cc1OC	-1%	u	-7%	5%	x	u
CCN(CC)c1ccc(NC(=O)Cn2nc(C)n3cccc3c2=O)c(C)c1	52%	18µM*	9%	-3%	x	15µM*
COC(=O)c1ccccc1NC(=O)c1cc(=O)c2ccc(C)c(C)c2o1	0%	-8%	10%	2%	x	-15%
CC(=O)Nc1ccc(S(=O)(=O)Nc2nc(CN3CCOCC3)nc3sc4c(c23)CCCC4)cc1	0%	u	-27%	2%	-4	-5%
COc1cc([N+](=O)[O-])cc(/C=N/NC(=O)Cn2nccc2C)c1O	-13%	u	-16%	9%	0	u
O=c1c2oc3ccccc3c2n(Cc2ccccc2Cl)c(=O)n1Cc1ccco1	-44%	22%	-2%	0%	x	16%
CCCc1nc2c(C)cc(Br)cn2c1Cc1ccccc1C(F)(F)F	u	23µM*	10µM*	x	39	23µM*
Cc1ccc(C(C)C)cc1OCC(=O)NC1CCCCCCC1	u	u	-31%	x	-57*	18µM*
CC(C)(C)C(=O)Nc1ccc(Cl)c(-c2nc3ccccc3[nH]2)c1	0%	u	-18%	6%	x	u
Cn1c(=O)c2c(nc(NCc3ccccc3)n2Cc2ccc(F)cc2)n(C)c1=O	x	x	x	-5%	x	x
CCNc1ncc2nc(-c3cn(C)c4ccccc34)c(=O)n(Cc3cccs3)c2n1	x	-7%	x	x	x	-26%
Cc1ccc(S(=O)(=O)N(C)C)cc1NC(=O)CSc1ncc(C(F)(F)F)cc1Cl	8%	u	-20%	2%	u	u
